Reference: PubChem BioAssay (NCI)
Compounds without any hit were thinned out: in the full panel of roughly 83,000, 20% have a hit.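 Activity criterion: percent growth below 10, measured after cells in 96-well plates were exposed to a single compound concentration for 48 hours.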 A number with no mark means an inactive call. The source made the active and inactive calls.

system: MDA-MB-468 breast; assay: NCI-60 one-dose screen, 48 h (100 = growth as untreated, 0 = no growth, -100 = all killed); settings: 10 µM unless noted

Row | Compound | growth
1 | O=C(CNC(=O)c1cccc2ccccc12)Nc1ccccc1Oc1ccc(O)cc1 | 27.5% [5 µM]
2 | O=C(/C=C/c1cccc(Cl)c1)c1ccc(O)c(CN2CCN(c3cc4c(cc3F)c(=O)c(C(=O)O)cn4C3CC3)CC2)c1 | 28.8%
3 | COC(=O)[C@H]1[C@H]2C[C@@H]3c4[nH]c5cc(OC)ccc5c4CCN3C[C@H]2C[C@@H](OC(=O)/C=C/c2cc(OC)c(OC)c(OC)c2)[C@@H]1OC | 9.21% (active)
4 | Cc1nn(-c2ccccc2)c2ncnc(N/N=C/c3cccc(O)c3)c12 | -0.147% (active)
5 | CCCc1cc(NC)nc(S(=O)(=O)CC)n1 | 119%
6 | C=C1C(=O)O[C@H]2[C@H]1CC/C(C=Nc1c(N)cc(C(F)(F)F)cc1C(F)(F)F)=C\CC[C@@]1(C)O[C@@H]21 | -58.1% (active)
7 | Cc1ccccc1COc1ccc(-c2onc(C)c2-c2ccc(Cl)cc2)cc1 | 36.1%
8 | O=[N+]([O-])c1cccc(CN(Cc2cccc([N+](=O)[O-])c2O)c2ccccc2)c1O | 108%
9 | CCCCC/C=C\C/C=C/CCCCCCCCNC(=O)Nc1ccc([N+](=O)[O-])cc1 | 84.5%
10 | O=C(N/N=C\c1cc(Cl)ccc1O)N/N=C/c1cc(Cl)ccc1O | 61.5%
11 | N#C/C(=C\c1ccccc1Cl)c1cc2ccccc2[nH]1 | 58.1%
12 | Cn1c(=O)c2c(nc(Br)n2CC(=O)Nc2ccc(F)cc2)n(C)c1=O | 109%
13 | CCCCCCNC(=O)Nc1ccc2cc3ccc(NC(=O)NCCCCCC)cc3nc2c1 | 18.6%
